Among the data in ChEMBL document CHEMBL4513141, “CO-ADD screening of NIH (USA) - Clinical Collection” (2021) are Inhibition values, retold here.

Test [1] relates to Klebsiella pneumoniae. Particulars: Concentration 20 uM; ASSAY_TEST Inhibition of Bacterial Growth; detection method Absorption (OD600); MEDIA CAMHB; plate type 384well; NBS; CORNING #3640; time 18 hr.
The test system of test [2] is Candida albicans. The following applies: 20 µM.
Test [3] relates to Cryptococcus neoformans. The following applies: Concentration 20 uM; ASSAY_TEST Inhibition of Fungal Growth; detection method Resazurin; Absorption (OD600-OD570); plate type 384well; NBS; CORNING #3640. In general terms: Resazurin is reduced to fluorescent resorufin, in cell work by metabolically active cells.

Results with a measured potency or affinity are listed apart.

In the case of `Cl.O=C(O)/C=C/c1ccc(Cn2ccnc2)cc1`, the Inhibition (as a rule, the change of the read-out against control, counted positive when it falls) in test [1] is 3.67%; in test [2] it was 3.2%; in test [3], -5.32%.
As to `CCN(CC)CCOC(=O)c1ccc(N)cc1.Cl` [PROCAINE HYDROCHLORIDE], the Inhibition in test [1] is 12%; in test [2], 3.62%; in test [3] it was -2.16%.
For `CCOc1cc(N)c(Cl)cc1C(=O)NCC1CN(Cc2ccc(F)cc2)CCO1.O=C(O)CC(O)(CC(=O)O)C(=O)O` (configuration not stated) [MOSAPRIDE CITRATE], the Inhibition in test [1] was 16.24%; in test [2] it was 1.57%; in test [3], -5.5%.
For `NNCCc1ccccc1.O=S(=O)(O)O` [PHENELZINE SULFATE] the same measures were 6.23%, 4.34% and -10.12%.
For `CC1(C)O[C@@H]2C[C@H]3[C@@H]4C[C@H](F)C5=CC(=O)C=C[C@]5(C)[C@H]4[C@@H](O)C[C@]3(C)[C@]2(C(=O)CO)O1` [FLUNISOLIDE], the Inhibition in test [1] was 10.74%; in test [2] it was 7.13%; in test [3] it was -6.19%.
Taken in the same sequence, the figures for `COc1ccccc1OCC(O)CN1CCN(CC(=O)Nc2c(C)cccc2C)CC1.Cl.Cl` (configuration not stated) [RANOLAZINE HYDROCHLORIDE] were 1.09%, 1.45% and -5.35%.
For `Nc1ncnc2c1ncn2[C@@H]1O[C@H](CO)[C@@H](O)[C@@H]1O` [VIDARABINE] the same measures were 13.1%, 4.29% and 1.72%.
As for `CC(C)(C)NCC(O)COc1cccc2c1CC(O)C(O)C2` (configuration not stated) [NADOLOL], the Inhibition was 10.61% in test [1], 1.18% in test [2] and -8.66% in test [3].
For `Cc1ccc(N(CC2=NCCN2)c2cccc(O)c2)cc1` [PHENTOLAMINE], the Inhibition in test [1] was 6.34%; in test [2] it was 2.06%; in test [3] it was -2.31%.
